A selection: hits, their analogues and other compounds. The true share with any hit is near 13%.
Pf growth 96h: Primary qHTS for delayed death inhibitors of the malarial parasite plastid, 96 hour incubation. P. falciparum luciferase reporter growth, 96 h. Potency, µM (titrated, usually from 28.7 µM), for the others: top-dose activity change, negative = inhibition, usual class: inhibitors. 320,000 tested, 6.9% active. AID 504834, 2011; also: potency is read from the fitted curve at half-maximal effect
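Two parasite generations (96 h, 37 C, 5% CO2) of compound exposure in infected erythrocytes (0.05% parasitemia, 2% hematocrit). Luciferase-reporter P. falciparum; decreased luminescence indicates inhibited growth, aimed at apicoplast-acting delayed death.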
HCV inhibitor: qHTS Assay for Inhibitors of Hepatitis C Virus (HCV) | Huh7.5.1 HCVcc-Cre infection, luciferase reporter, 44 h | Potency, µM (highest dose often 41.8 µM), for inactives: top-dose activity change, negative = inhibition, hits mostly inhibitors | 340,000 tested, 3.4% active; also: potency is read from the fitted curve at half-maximal effect
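Whole-lifecycle infectious HCVcc-Cre system; cells 1,000/well, compound then virus (~0.5 moi) added 4 h after plating, 44 h culture. Luciferase read 15 sec following 15 min substrate incubation, room temp.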
Pf growth 48h: Primary qHTS for delayed death inhibitors of the malarial parasite plastid, 48 hour incubation | AID 504832, 2011 | Potency, µM (series often up to 28.7 µM), for inactives: top-dose activity change, negative = inhibition, usual class: inhibitors | 310,000 tested, 5.9% active | P. falciparum luciferase growth in erythrocytes, 48 h; also: potency is read from the fitted curve at half-maximal effect
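Luciferase-expressing parasites in RBCs, 2% Hct / 0.1% parasitemia final; RPMI 1640 + 0.5% Albumax; 37 C, 5% CO2, one generation; luminescence read-out, lower signal = inhibition.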
HCMV antiviral: qHTS Assay for inhibitors of the human cytomegalovirus (HCMV); HFF cells, HCMV-luciferase reporter, 72 h; hits give low values; activity change, negative = inhibition, % at 57.5 µM; 410,000 tested, 4.5% active; AID 1259415, 2018; in the data active = activity change below about -60%; inconclusive = no clear call, values can overlap the other calls; inactive = above about -39%
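After 16 h attachment at 37C, HFF cells received test compound and HCMV-luciferase (1 PFU/cell); reporter luminescence read 72 h later, data normalized against buffer-only and known inhibitor Salinomycin.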
* marks the source's active call; other numbers are inactive results; ? = inconclusive; / = no result shown. Unless noted, calls follow the shape of the dose curve; as a rule, active = well fitted inhibition curve with a large enough effect; inconclusive = small, poorly fitted or top-dose-only effect, or another doubt; inactive = no such curve, though single readings can be large or run the other way. % is scaled to controls: 0 for no effect and ±100 for the full control effect.

SMILES	Pf growth 96h	HCV inhibitor	Pf growth 48h	HCMV antiviral
COC(=O)C1=C(c2cccc(OCc3ccccc3)c2)C[C@@H]2CC[C@H]1N2C(=O)NCc1cccc(OC)c1	4.1µM*	?	10µM*	-26
Cc1nn(-c2ccccc2)c(C)c1/C=N/NC(=O)c1cc(-c2cccs2)[nH]n1	-73%	?	?	-89*
CC(C)c1cnc2c(c1SCC(=O)Nc1ccc(C(N)=O)cc1)c(=O)n(C)c(=O)n2C	/	/	/	35
CCc1ccc(CN(C(=O)Nc2cccc(Cl)c2)c2ccccn2)cc1	/	/	/	24
Cc1ccc(CSCc2ccc(C(=O)O)o2)cc1	?	12%	8%	-19
Cc1ccc(C)c(NC(=S)N/N=C2\CCc3ccccc32)c1	5.2µM*	10µM*	51%	-25
CCOCCCNC(=O)C(c1ccc(Cl)cc1)N(Cc1ccc2c(c1)OCO2)C(=O)c1ccc(NC(C)=O)cc1 (configuration not stated)	/	/	/	-4
O=c1c2c([nH]c3ccccc13)CCCCCC2	3%	?	?	31
COc1ccc(-n2c(/C=C/c3ccc4c(c3)OCO4)nc3ccccc3c2=O)cc1	9.3µM*	?	?	-84*
CCc1ccc(C(=O)COC(=O)c2nn(C)c(=O)c3ccccc23)cc1	-29%	10%	11%	5
C=CCOc1ccc(CC2C(=O)N(C)C(=O)N(C)C2=O)cc1	1%	16%	3.7µM*	0
C=C(C)CNC(=S)N/N=C1\CCCCc2ccccc21	15µM*	-26%	?	-61*
O=C(NCc1ccccc1Cl)C1CCN(S(=O)(=O)c2ccc(F)cc2)CC1	31%	?	20%	4
CCN(CC)c1ccc(/C=N/N=C(c2ccccc2)c2ccccc2)c(O)c1	?	?	?	3
C/C(=N\Nc1cc(C(F)(F)F)ccc1Cl)c1ccncc1	?	13µM*	?	-16
Cc1ccc(S(=O)(=O)N2CCN(Cc3cc(=O)n4nc(-c5ccccc5Cl)sc4n3)CC2)cc1	/	/	/	3
O=C(c1ccco1)N1N=C(c2ccncc2)CC1(O)C(F)(F)F (configuration not stated)	5.2µM*	7%	18%	?
CCCCc1nn2c(=O)cc(COC(=O)c3ccc(NC(=O)c4ccccc4Cl)cc3)nc2s1	/	/	/	-19
COc1ccc(CN2CCCC(C(=O)c3ccc4c(c3)OCO4)C2)c(F)c1 (configuration not stated)	4%	-16%	-5%	?
Cc1ccc(NC(=O)C2CCCN(c3ncnc4onc(C)c34)C2)cc1Cl (configuration not stated)	/	/	/	-3
COc1ccccc1-c1noc(-c2ccc(NCC3CCCO3)c([N+](=O)[O-])c2)n1 (configuration not stated)	/	/	/	34
CCc1ccc2oc(-c3cccc(NC(=O)c4ccc(-c5cccc([N+](=O)[O-])c5)o4)c3)nc2c1	/	/	/	66
O=C(O)CSc1nnc(CNc2cccc(C(F)(F)F)c2)n1Cc1ccco1	6.6µM*	19%	18%	30
Cc1cc(C)c(S(=O)(=O)/N=C2/C=C(SCC(=O)O)C(=O)c3ccccc32)cc1C	10%	?	12µM*	/
Cc1ccc(CN2CCCC(C(=O)c3cccc(C(F)(F)F)c3)C2)o1 (configuration not stated)	-19%	?	-4%	-30
SMILES	Pf growth 96h	HCV inhibitor	Pf growth 48h	HCMV antiviral
CCC1CCc2c([nH]c3ccccc3c2=O)O1 (configuration not stated)	2.3µM*	0%	?	68
COc1ccccc1-c1cc(NC(=O)COc2ccc(C)c(C)c2)n(-c2ccccc2)n1	/	/	/	61
Cc1ccc(-c2cc3nc(-c4ccccc4)cc(N4CCC5(CC4)OCCO5)n3n2)cc1	0.29µM*	-30%	8.3µM*	33
COc1cccc(-c2nnc(SCC(=O)N(C(C)C)C(C)C)o2)c1	-27%	-25%	-30%	15
CC(=O)c1cc2c(cc1N/C(=N/S(=O)(=O)c1ccc(Cl)cc1)c1ccc(F)cc1)OCO2	/	/	/	-14
CC(C)(CO)NCc1c(OCc2ccc(Cl)cc2)ccc2ccccc12	4.1µM*	-23%	?	-16
COc1ccccc1NC(=O)CCS(=O)(=O)c1cc2c3c(c1)CCN3C(=O)CC2	/	/	/	-7
CC(C)[C@H](NC(=O)c1ccco1)C(=O)Nc1ccc(N2CCCCCC2)cc1	/	/	/	-4
COc1cc(-c2cc(OC)c3c(C)oc(C)c3c(=O)c2)ccc1OC(=O)c1cccc(Cl)c1	/	/	/	174
CC(=O)c1cccc(NC(=O)CSc2ccc(-c3sc(C)nc3C)nn2)c1	13µM*	?	-15%	-31
CCCOc1ccc(-c2nn(-c3ccccc3)cc2C2NC(=O)NC(C)=C2C(=O)OC(C)C)cc1 (configuration not stated)	/	/	/	-35
COc1ccc(CN2CCCC(C(=O)c3ccc(Cl)cc3)C2)c(O)c1 (configuration not stated)	-72%	?	0.83µM*	52
COc1ccc(Nc2nc(N)c([N+](=O)[O-])c(NC3CCCCC3)n2)cc1	10µM*	11µM*	?	?
Cc1nnc(SCC(=O)c2c(N)n(C3CC3)c(=O)[nH]c2=O)n1C	/	7%	/	-4
Cc1nc2ccccc2c(=O)n1-c1ccc([N+](=O)[O-])cc1	15µM*	-1%	-7%	1
COCCNc1nc2nonc2nc1N1CCC(N(C)C)C1 (configuration not stated)	6.6µM*	16%	-17%	12
Cc1ccc(OCC(=O)Nc2ccc(OCc3cc(=O)n4ccsc4n3)cc2)cc1	/	/	/	7
CCCCN1CC(=O)N2[C@H]3c4ccc(OC)cc4OC[C@@H]3[C@H](c3ccccc3)[C@]2(C)C1=O	7.4µM*	?	2.1µM*	18
CCOc1cc(CN2CCCC(C(=O)c3cccc(C(F)(F)F)c3)C2)ccc1O (configuration not stated)	8%	-27%	5.2µM*	-22
CCOc1ccc(Nc2cc(C)c3ccccc3n2)cc1	?	-12%	-22%	-20
CC1Oc2ccccc2N(CC(=O)Nc2ccc3c(c2)OCCO3)C1=O (configuration not stated)	12µM*	?	46%	64
CCOC(=O)c1c(SCC(=O)Nc2nc3ccc(C)cc3s2)nc(=O)[nH]c1C	/	/	/	13
CNCC(=O)Nc1ccc(Cl)c(C(F)(F)F)c1	11%	-9%	11%	-26
CN(C)c1cc[n+](CC[n+]2ccc(N(C)C)cc2)cc1	?	3%	?	8
O=C(Nc1ccc(Cl)cc1)Nc1ccc(Cl)c(C(F)(F)F)c1	/	/	/	-99*
Cc1ccc(S(=O)(=O)N(C)c2ccc(OC(C)C(=O)N(C)c3ccccc3)cc2)cc1 (configuration not stated)	?	11µM*	?	-17
Cc1cccc(Nc2nnc(SC(C)C(=O)NC3CC3)s2)c1 (configuration not stated)	10µM*	3%	13µM*	2

Source: PubChem (National Center for Advancing Translational Sciences (NCATS))
